GC-A act – GC-A (human) enzyme activation; P16066; HEK293 GC-A cells, cGMP TR-FRET, EC30 ANP; 0% at EC30 ANP, 100% saturating ANP; activation, % at 10 µM; 0.14% of 370,000 active; in the data active = activation above about 40%
Rce1 inh – blocks yeast Ras-converting enzyme. calls only. AID 2563. Q03530. yeast membranes, quenched prenylated peptide cleavage fluorescence. 0.27% of 290,000 active;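 active = fall in fluorescence gain of 50% or more versus controls, with final raw signal at or below 3038400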
Target sequence (Q03530 whole entry, looked up): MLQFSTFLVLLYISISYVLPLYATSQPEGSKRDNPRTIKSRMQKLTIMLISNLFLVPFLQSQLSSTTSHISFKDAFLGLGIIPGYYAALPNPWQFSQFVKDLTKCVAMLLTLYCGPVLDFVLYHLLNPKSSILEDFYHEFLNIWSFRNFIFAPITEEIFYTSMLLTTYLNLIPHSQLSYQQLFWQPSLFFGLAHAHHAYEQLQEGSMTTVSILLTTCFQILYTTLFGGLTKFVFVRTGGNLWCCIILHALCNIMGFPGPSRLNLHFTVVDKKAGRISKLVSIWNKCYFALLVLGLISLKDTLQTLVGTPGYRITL
PfM18AAP inh-1 – PfM18AAP enzyme inhibition. 1.2% of 290,000 active. inhibition, % at 7.35 µM. AID 1822. recombinant PfM18AAP, H-Glu-NHMec fluorogenic cleavage;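 active = inhibition above the campaign mean inhibition over all tested compounds plus 3 SD, cut at about 28% in these data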
NPR2 activator – GC-B (human) receptor activation; activation, % at 10 µM; 0.11% of 370,000 active; P20594; AID 1920062; HEK293-GC-B cells, CNP EC30, cGMP TR-FRET; 0% at EC30 CNP, 100% saturating CNP;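 active = activation at 10 µM reaching about 35% in either raw or pattern-adjusted values, limit read from the data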
PLCg1 inh – inhibitors of human phospholipase C gamma1; purified PLC-gamma1, fluorogenic substrate, fluorescence; inhibition, % at 12.2 µM; P19174; 0.84% of 370,000 active; in the data active = inhibition above about 9.5%
PLCb3 inh – PLC-beta3 (human) inhibition, primary screen; Q01970; Purified PLC-beta3, fluorogenic substrate, fluorescence; inhibition, % at 12.2 µM; 0.18% of 370,000 active; AID 720704; in the data active = inhibition above about 11%
PfM18AAP inh-2 – confirmation of Plasmodium falciparum M18 aspartyl aminopeptidase inhibitors; 28% of 2,400 active; recombinant PfM18AAP, H-Glu-NHMec fluorogenic cleavage; AID 2170; inhibition, % at 7.35 µM; shares compounds with PfM18AAP inh-1;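 active = mean inhibition over replicate wells above the hit cutoff set for the earlier primary screen, cut at about 29% in these data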
CTSL1 counter – counter-screen for PFM18AAP inhibitors: confirmation of human cathepsin L inhibitors; purified cathepsin L1, Z-Leu-Arg-MCA fluorescence; 2,400 tested, under 10 active; inhibition, % at 5.96 µM; shares compounds with PfM18AAP inh-1;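 active = average inhibition across replicates above the hit cutoff set in the earlier primary screen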
Target sequence (P07711 whole entry, looked up): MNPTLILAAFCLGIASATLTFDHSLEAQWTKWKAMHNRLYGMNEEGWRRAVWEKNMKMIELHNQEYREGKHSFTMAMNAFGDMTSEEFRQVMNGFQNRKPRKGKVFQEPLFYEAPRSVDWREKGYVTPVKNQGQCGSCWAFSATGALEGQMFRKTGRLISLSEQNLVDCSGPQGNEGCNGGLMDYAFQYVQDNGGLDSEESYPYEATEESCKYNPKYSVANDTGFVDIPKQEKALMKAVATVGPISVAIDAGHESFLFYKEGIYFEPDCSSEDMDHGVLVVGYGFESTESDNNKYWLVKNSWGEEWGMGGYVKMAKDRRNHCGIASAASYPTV
Of the large screens only hits and unclear results are named; the others gave an inactive call (follow-up assays come after a bar, where shown). Only some compounds are listed: those with a hit (about 2.2% of all), similar ones and a draw of the others.

O=C(Nc1ccc(C(O)(C(F)(F)F)C(F)(F)F)cc1)c1ccc(Cl)cc1	none (no result: Rce1 inh, PfM18AAP inh-1)
CCOC(=O)C1C(=O)C=C(c2cccs2)CC1c1ccccc1 (stereo not given)	PfM18AAP inh-1 56 | PfM18AAP inh-2 inactive | CTSL1 counter inactive
O=C(CNS(=O)(=O)c1cc2ccccc2s1)N1CCN(c2ccccn2)CC1	none (no result: Rce1 inh, PfM18AAP inh-1)
O=C(O)c1ccc2nc(-c3ccco3)c(-c3ccco3)nc2c1	PfM18AAP inh-1 35 | PfM18AAP inh-2 inactive | CTSL1 counter inactive
COc1cccc(CC(=O)N(Cc2ccccc2)c2ccccc2C(=O)Nc2cc(OC)ccc2OC)c1	none (no result: Rce1 inh, PfM18AAP inh-1)
COc1ccc(-c2cc(-c3nnc(SCC(=O)Nc4ccc(-c5nc6ccc(C)cc6s5)cc4)n3N)[nH]n2)cc1	none (no result: Rce1 inh, PfM18AAP inh-1)
CC(C)CN1C(=O)C[C@@]2(C(=O)N(C)c3ccc(NS(=O)(=O)c4ccc(F)cc4)cc32)C1c1ccccc1 (stereo not given in full)	none (no result: Rce1 inh, PfM18AAP inh-1)
COC(C/C=C\[C@H](O)COCc1ccccc1)OC	none (no result: PfM18AAP inh-1)
CCCCCn1nnnc1C1(C)CCSCC(=O)N1Cc1ccco1 (stereo not given)	none (no result: Rce1 inh, PfM18AAP inh-1)
Cc1cccc2sc(NNC(=O)c3ccc(S(=O)(=O)N4CC(C)CC(C)C4)cc3)nc12 (stereo not given)	PfM18AAP inh-1 32 | PfM18AAP inh-2 inactive | CTSL1 counter inactive
COc1ccc(CC(=O)Nc2nc(-c3ccc(OC)c(OC)c3)cs2)cc1OC	none
CCCOc1ccc(/C=c2\sc3ncnn3c2=O)cc1	GC-A act 69.2, PfM18AAP inh-1 73.1 | PfM18AAP inh-2 38.9 | CTSL1 counter inactive
S=c1nc(C2CCCCC2)n(-c2ccccc2)[nH]1	PfM18AAP inh-1 34.7 | PfM18AAP inh-2 inactive | CTSL1 counter inactive
Oc1ccc(/C=N/N=C/c2ccc(O)c(O)c2)cc1O	PfM18AAP inh-1 81 | PfM18AAP inh-2 76 | CTSL1 counter inactive
COc1ccc(S[C@]2(C(=O)N3CCN(c4ncccn4)CC3)CC(=O)N(C(=O)CCc3ccccc3)[C@@H]2c2ccc(OC)cc2)cc1	none (no result: Rce1 inh, PfM18AAP inh-1)
Cc1onc(C(=O)NN)c1C(=O)Nc1ncc(C(F)(F)F)cc1Cl	PfM18AAP inh-1 55 | PfM18AAP inh-2 inactive | CTSL1 counter inactive
CC(=NNC(=O)CSc1nnc(-c2ccccc2)n1-c1ccccc1)c1cccc([N+](=O)[O-])c1	none (no result: Rce1 inh, PfM18AAP inh-1)
CC(C)C(=O)c1ccc(O)c(O)c1	PfM18AAP inh-1 41 | PfM18AAP inh-2 inactive | CTSL1 counter inactive
COCCCN1C(=O)C(O)=C(C(=O)c2ccco2)C1c1ccccc1 (stereo not given)	none
COc1ccc(C2=Nn3c(nnc3C3CCCCC3)SC2)cc1	none (no result: Rce1 inh, PfM18AAP inh-1)
COC(=O)c1ccc2c(c1)NC(=O)c1ccccc1S2	none
CN1C(=O)c2cc(NS(=O)(=O)c3cccc(F)c3)ccc2OC[C@@H]2O[C@H](CC(=O)O)CC[C@H]21	none (no result: Rce1 inh, PfM18AAP inh-1)
COc1ccc2nc(NNC(=O)c3cc(=O)c4ccccc4o3)sc2c1	none
Oc1ccc(/C=N/N2CCCCC2)c(O)c1O	PfM18AAP inh-1 48 | PfM18AAP inh-2 inactive | CTSL1 counter inactive
COc1ccc(S[C@]2(C(=O)N3CCN(c4ncccn4)CC3)CC(=O)N(C(=O)C3CC3)[C@@H]2c2ccc(OC)cc2)cc1	none (no result: Rce1 inh, PfM18AAP inh-1)
Cc1ccc(C(=O)Nn2cnnc2)cc1[N+](=O)[O-]	PfM18AAP inh-1 43 | PfM18AAP inh-2 39 | CTSL1 counter inactive
Cc1nc2ccccc2c(=O)n1/N=C/c1ccc(O)c(O)c1O	PfM18AAP inh-1 47 | PfM18AAP inh-2 inactive | CTSL1 counter inactive
C/C(=N\NC(=O)c1cccc(N/N=C(\C)c2cc(O)ccc2O)c1)c1cc(O)ccc1O	PfM18AAP inh-1 40 (no result: Rce1 inh) | PfM18AAP inh-2 42 | CTSL1 counter inactive
CC1(C)CC(=O)C/C(=N\NC(=S)NCc2ccccc2)C1	PfM18AAP inh-1 43.4 | PfM18AAP inh-2 37.7 | CTSL1 counter inactive
CCOC(=O)Cc1csc(NC(=O)CSc2nnc(-c3ccc(NS(=O)(=O)CC)cc3)o2)n1	PfM18AAP inh-1 39 | PfM18AAP inh-2 inactive | CTSL1 counter inactive
O=C(/C=C/c1ccccc1)c1cc(Br)ccc(=O)c1O	PfM18AAP inh-1 54 | PfM18AAP inh-2 inactive | CTSL1 counter inactive
C(=N\Nc1ccc2nncn2n1)/c1ccccn1	PfM18AAP inh-1 41 | PfM18AAP inh-2 inactive | CTSL1 counter inactive
COc1cccc2cc3c(nc12)C[C@@H]1CCCC(=O)N2CCC[C@@]12C3	none (no result: Rce1 inh, PfM18AAP inh-1)
Cc1cccc(NC(=O)NNC(=O)c2cc3ccccc3cc2O)c1C	none
CCn1c(SCc2ccccc2Cl)nnc1-c1ccccc1OC	none (no result: Rce1 inh, PfM18AAP inh-1)
CCOc1ccccc1/C=N/Nc1nc2c(N)ncnc2n1[C@H]1O[C@@H](CO)[C@H](O)[C@@H]1O	PfM18AAP inh-1 36 | PfM18AAP inh-2 inactive | CTSL1 counter inactive
C/C(=N\Nc1ccc2nncn2n1)c1ccco1	PfM18AAP inh-1 45 | PfM18AAP inh-2 inactive | CTSL1 counter inactive
S=C(N/N=C/c1ccccc1)N1CCOCC1	PfM18AAP inh-1 34 | PfM18AAP inh-2 inactive | CTSL1 counter 35
CCOc1ccccc1Oc1c(C)oc2c(CN3CCN(CCO)CC3)c(O)ccc2c1=O	none
COc1ccc(Cc2nnc(N/N=C/c3ccc(O)cc3O)[nH]c2=O)cc1OC	PfM18AAP inh-1 39 | PfM18AAP inh-2 46 | CTSL1 counter inactive
CN=C1S/C(=C/c2cc(C)n(-c3cc(C)ccc3OC)c2C)C(=O)N1C	none (no result: Rce1 inh, PfM18AAP inh-1)
COC(=O)C1CCCN1S(=O)(=O)c1ccc([N+](=O)[O-])cc1 (stereo not given)	none
CCOc1cc(C2C(C(=O)c3ccco3)=C(O)C(=O)N2CCc2ccccc2)ccc1O (stereo not given)	PfM18AAP inh-1 32.8 | PfM18AAP inh-2 inactive | CTSL1 counter inactive
COc1cc(/C=C/c2cc(C(=O)O)c3ccccc3n2)cc(OC)c1O	PfM18AAP inh-1 51 | PfM18AAP inh-2 inactive | CTSL1 counter inactive
COc1ccc(-n2cc(-c3ccc(OC)c(OC)c3)[nH]c2=S)cc1	PfM18AAP inh-1 40.6 | PfM18AAP inh-2 inactive | CTSL1 counter inactive
Cc1cc(N2CCN(C(=O)OC(C)(C)C)C[C@@H]2C)ccc1N1CCN(Cc2ccccc2)[C@H](C)C1	none (no result: Rce1 inh, PfM18AAP inh-1)
O=C1C(=O)N(Cc2ccc(-c3ccc(Cl)nc3)cc2)c2ccc(OC(F)(F)F)cc21	none (no result: Rce1 inh, PfM18AAP inh-1)
O=C1CSC(=S)N1/N=C/c1cccnc1	PfM18AAP inh-1 35 | PfM18AAP inh-2 inactive | CTSL1 counter inactive
COC(=O)[C@H](CC(C)C)N(CCCc1cn(Cc2ccccc2)nn1)S(=O)(=O)c1ccc(F)cc1Br	none (no result: Rce1 inh, PfM18AAP inh-1)
COc1ccc(-c2cc(-c3nnc4sc(-c5cccs5)nn34)[nH]n2)cc1	none (no result: Rce1 inh, PfM18AAP inh-1)
CCc1cccc2c(C(C)c3ccccc3O)c[nH]c12 (stereo not given)	none (no result: Rce1 inh, PfM18AAP inh-1)
CC(C)CCNC(=S)Nc1ccccn1	PfM18AAP inh-1 32.6 | PfM18AAP inh-2 inactive | CTSL1 counter inactive
O=C(N/N=C/c1ccc(O)c(O)c1)c1ccc(-n2cnnn2)cc1	none (no result: Rce1 inh, PfM18AAP inh-1)

Screening data (PubChem)
